Experimental data reported in article PMC4336329 (PLoS ONE, 2015).
Hit rate of the full screen: of about 310,000 compounds, about 14,000 (4.5%) showed an effect of 50% or more. Effects have a minus sign here. The list comes from a sample in which strong results are over-represented; it also holds similar structures and randomly drawn compounds.
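Also: peak tail current of the secondary pulse compared with the same well before compound.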

These molecules were tested against human ether-à-go-go-related gene (hERG) potassium channel (human, UniProt Q12809) (assay: primary screen, population patch clamp on CHO cells stably expressing hERG; higher = less effect of the substance).
Sequence of human ether-à-go-go-related gene (hERG) potassium channel (Q12809 whole entry, looked up): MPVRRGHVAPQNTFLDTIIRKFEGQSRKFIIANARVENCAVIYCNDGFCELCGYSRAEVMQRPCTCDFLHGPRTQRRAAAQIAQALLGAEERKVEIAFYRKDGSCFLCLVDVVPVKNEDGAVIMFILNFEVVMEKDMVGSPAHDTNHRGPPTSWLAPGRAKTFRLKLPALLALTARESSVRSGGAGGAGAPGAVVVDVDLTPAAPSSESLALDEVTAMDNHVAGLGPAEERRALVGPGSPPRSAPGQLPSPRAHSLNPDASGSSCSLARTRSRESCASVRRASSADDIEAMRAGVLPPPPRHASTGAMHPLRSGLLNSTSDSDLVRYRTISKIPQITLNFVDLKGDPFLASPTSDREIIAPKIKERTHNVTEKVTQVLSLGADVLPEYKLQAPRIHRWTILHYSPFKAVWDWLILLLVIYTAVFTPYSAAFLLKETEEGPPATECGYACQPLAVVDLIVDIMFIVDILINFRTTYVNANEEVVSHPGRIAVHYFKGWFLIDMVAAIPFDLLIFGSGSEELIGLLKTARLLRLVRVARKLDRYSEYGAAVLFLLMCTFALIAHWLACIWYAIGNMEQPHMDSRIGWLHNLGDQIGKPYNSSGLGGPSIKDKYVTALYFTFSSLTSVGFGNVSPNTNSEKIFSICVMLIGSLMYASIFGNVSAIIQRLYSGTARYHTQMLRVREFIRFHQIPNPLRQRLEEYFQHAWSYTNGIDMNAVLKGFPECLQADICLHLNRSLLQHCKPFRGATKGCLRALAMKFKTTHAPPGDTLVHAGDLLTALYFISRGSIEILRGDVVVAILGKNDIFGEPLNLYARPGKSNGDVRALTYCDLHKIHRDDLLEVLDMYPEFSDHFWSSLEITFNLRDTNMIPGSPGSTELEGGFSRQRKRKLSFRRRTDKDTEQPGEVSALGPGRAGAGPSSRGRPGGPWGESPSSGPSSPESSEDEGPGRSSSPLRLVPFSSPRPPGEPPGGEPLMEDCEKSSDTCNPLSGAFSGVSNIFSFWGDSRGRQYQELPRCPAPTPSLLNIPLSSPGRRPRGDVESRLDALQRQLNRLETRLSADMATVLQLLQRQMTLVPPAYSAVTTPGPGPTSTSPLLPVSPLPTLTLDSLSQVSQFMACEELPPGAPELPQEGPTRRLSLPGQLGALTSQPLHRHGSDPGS
For `COc1ccc(NC(=O)N2CCN(c3cccc(C(F)(F)F)c3)CC2)cc1`, the “hERG current change (%, negative = inhibition) at 10uM” value was -1.89%.
`COCCN1C=C2C(=O)C(C)(OC(=O)CCc3ccccc3)C(=O)C=C2C=C1c1ccc(C#N)cc1` (stereo not drawn) was tested, and the “hERG current change (%, negative = inhibition) at 10uM” value was -72.4%.
`COCc1ccc(C(=O)N2CCCC(N3CCN(c4ccccc4C)CC3)C2)s1` (stereo not drawn) was tested, and the “hERG current change (%, negative = inhibition) at 10uM” value was -34.7%.
With `CC1CCCCN1C(=O)CSc1nc2ccccc2[nH]1` (stereo not drawn) the “hERG current change (%, negative = inhibition) at 10uM” value was 25.8%.
`CC(CCc1ccccc1)NC(C)C(O)c1ccc(O)cc1.Cl` (stereo not drawn) was tested, and the “hERG current change (%, negative = inhibition) at 10uM” value was -65.3%.
In the case of `Cc1nn(C)cc1/C=N/NC(=O)Cn1nccc1C`, the “hERG current change (%, negative = inhibition) at 10uM” value is reported as -1.28%.
`CCOCCCn1c(SCC(=O)N2CCOCC2)nc2ccccc2c1=O` was tested, and the “hERG current change (%, negative = inhibition) at 10uM” value was -36%.
For `OC1CCCN(Cc2nc(Cc3ccccc3Cl)no2)C1` (stereo not drawn), the “hERG current change (%, negative = inhibition) at 10uM” value was 9.94%.
For `CCOc1ccc(C(=O)NN2C(=O)C3C4C=CC(O4)C3C2=O)cc1` (stereo not drawn), the “hERG current change (%, negative = inhibition) at 10uM” value was -14%.
`O=C(NCCC(=O)N1CCCCC1)c1ccccc1Cl` was tested, and the “hERG current change (%, negative = inhibition) at 10uM” value was -14.2%.
`CC1=C/C(=C(/c2ccc(O)c(C)c2)c2ccccc2S(=O)(=O)[O-])C=CC1=O.[Na+]` was tested, and the “hERG current change (%, negative = inhibition) at 10uM” value was 3.9%.
For `CCOC(=O)c1c(C)[nH]c(C)c1S(=O)(=O)N1CCOCC1`, the “hERG current change (%, negative = inhibition) at 10uM” value was 13.8%.
With `CCn1c(SCC#N)nc2ccccc2c1=O` the “hERG current change (%, negative = inhibition) at 10uM” value was 2.7%.
For `O=C(NC1CCCCC1)C1CCCN(S(=O)(=O)c2cccs2)C1` (stereo not drawn), the “hERG current change (%, negative = inhibition) at 10uM” value was 11.3%.
`O=C(NCCCn1ccnc1)/C(=C\c1cccnc1)NC(=O)c1cccc(Br)c1` was tested, and the “hERG current change (%, negative = inhibition) at 10uM” value was -0.509%.
In the case of `CCOC(=O)C1CCCN(CCC(=O)Nc2c(C(=O)OC)[nH]c3cc(OC)ccc23)C1` (stereo not drawn), the “hERG current change (%, negative = inhibition) at 10uM” value is reported as -59.6%.
`O=C(NCCCc1ccccc1)c1ccc(CS(=O)Cc2ccc(Cl)cc2)o1` (stereo not drawn) was tested, and the “hERG current change (%, negative = inhibition) at 10uM” value was -74.3%.
In the case of `CCOc1ccc(C(=O)OCC(=O)NC2CCCC2)cc1OCC`, the “hERG current change (%, negative = inhibition) at 10uM” value is reported as 8.34%.
`COc1ccc(C(CNC(=O)c2ccc(Cl)c(NC(=O)c3cccs3)c2)N2CCCC2)cc1` (stereo not drawn) was tested, and the “hERG current change (%, negative = inhibition) at 10uM” value was -70.9%.
With `COC(=O)c1ccccc1S(=O)(=O)N1CCC(C(=O)OCc2cccc(OC)c2OC)CC1` the “hERG current change (%, negative = inhibition) at 10uM” value was -13.5%.
With `O=[N+]([O-])c1ccc(CS(=O)(=O)c2ccc(Cl)cc2)cc1` the “hERG current change (%, negative = inhibition) at 10uM” value was -9.81%.
For `CC(C)C1N=C2c3ccccc3N=C(SCc3cc(=O)n4cc(Cl)ccc4n3)N2C1=O` (stereo not drawn), the “hERG current change (%, negative = inhibition) at 10uM” value was -67%.
In the case of `O=C(Nc1ccnn1C1CCN(Cc2cccnc2)CC1)c1ccccc1Cl`, the “hERG current change (%, negative = inhibition) at 10uM” value is reported as -37.1%.
For `CCc1ccc(OCC(O)CN2CCC(CN3C(=O)c4cccc5cccc(c45)C3=O)CC2)cc1.Cl` (stereo not drawn), the “hERG current change (%, negative = inhibition) at 10uM” value was -41.1%.
With `N#Cc1ccccc1NC(=O)COC(=O)C1CCN(C(=O)c2ccc(Cl)cc2)CC1` the “hERG current change (%, negative = inhibition) at 10uM” value was -62.5%.
In the case of `COc1ccc(OC)c(/C=C/C(=O)OCC(=O)Nc2ccc3c(c2)OCCO3)c1`, the “hERG current change (%, negative = inhibition) at 10uM” value is reported as 15.9%.
For `O=c1c2ccccc2nc2n1C(CSCc1cccc(C(F)(F)F)c1)CS2` (stereo not drawn), the “hERG current change (%, negative = inhibition) at 10uM” value was -23.4%.
For `COC(=O)c1[nH]c2cc(OC)ccc2c1NC(=O)CCN1CCCCC1`, the “hERG current change (%, negative = inhibition) at 10uM” value was -20.5%.
With `Cn1c(=O)n(-c2cccc(Cl)c2)c(=O)n1C` the “hERG current change (%, negative = inhibition) at 10uM” value was 6.81%.
For `COc1ccc(-c2nnc3ccc(SCC(=O)NCc4ccco4)nn23)cc1OC`, the “hERG current change (%, negative = inhibition) at 10uM” value was -28.3%.
`CC1CCN(CC(=O)Nc2ccc(N3CCCCCC3)cc2)CC1.O=C(O)C(=O)O` was tested, and the “hERG current change (%, negative = inhibition) at 10uM” value was -14.1%.
For `C=CCNC(=O)c1c(-c2c(F)cccc2Cl)noc1C`, the “hERG current change (%, negative = inhibition) at 10uM” value was -1.62%.
`COc1ccc(C[C@H]2CN3C(=NC[C@H]3Cc3ccccc3)N2CCNC(=O)c2ccc(C)c(Br)c2)cc1` was tested, and the “hERG current change (%, negative = inhibition) at 10uM” value was -69%.
`COc1ccc(C(CNc2ncnc3sc(C)c(C)c23)N(C)C)cc1` (stereo not drawn) was tested, and the “hERG current change (%, negative = inhibition) at 10uM” value was -56.4%.
With `CCCC(=O)Nc1ccc(Oc2ccc(NC(=O)CCC)cc2)cc1` the “hERG current change (%, negative = inhibition) at 10uM” value was 2.76%.
With `O=C(NCC1CCN(c2ccc(S(=O)(=O)N3CCOCC3)cc2)CC1)c1cccc(Cl)c1` the “hERG current change (%, negative = inhibition) at 10uM” value was -12.4%.
For `O=S(=O)(Cc1ccccc1Cl)c1ncn[nH]1`, the “hERG current change (%, negative = inhibition) at 10uM” value was 14.2%.
With `COc1cc(/C=C2\SC(=O)NC2=O)ccc1Oc1ccc([N+](=O)[O-])cc1[N+](=O)[O-]` the “hERG current change (%, negative = inhibition) at 10uM” value was 20.2%.
In the case of `O=c1[nH]c(=O)n(-c2ccc(Cl)cc2)c(O)c1C=NCCN1CCCCC1`, the “hERG current change (%, negative = inhibition) at 10uM” value is reported as 2.13%.
`CCOC(=O)CSc1nc2ccccc2c(=O)n1C` was tested, and the “hERG current change (%, negative = inhibition) at 10uM” value was 10.1%.
In the case of `CCc1cc(C(=O)Nc2cc(Cl)ccc2N2CCN(C)CC2)sc1C`, the “hERG current change (%, negative = inhibition) at 10uM” value is reported as 3.43%.
In the case of `CCOC(=O)C1(CCCc2ccccc2)CCN(C(=O)CCc2cnn(C)c2)CC1`, the “hERG current change (%, negative = inhibition) at 10uM” value is reported as -74.2%.
For `Brc1ccccc1-c1nnc(COc2ncnc3ccccc23)o1`, the “hERG current change (%, negative = inhibition) at 10uM” value was -8.52%.
With `COC(=O)Cn1c(=NC(=O)CCS(=O)(=O)c2ccccc2)sc2c(OC)ccc(OC)c21` the “hERG current change (%, negative = inhibition) at 10uM” value was 6.2%.
For `Cc1cccc(C)c1OCc1cc(C(=O)N(C)Cc2nc3ccccc3[nH]2)no1`, the “hERG current change (%, negative = inhibition) at 10uM” value was -70.6%.
